For some assays here: Results with a measured potency or affinity are listed apart. Activity calls are given as the source filed them.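 The calls were made as follows, unless noted: active = membrane potential signal rise above negative control mean plus 3 SD in both duplicates, also active in the earlier TRPC4 screen; inactive = the rest.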
Experiments:
[1] = test system: TRPC4 beta (transient receptor potential cation channel C4), mouse; test: TRPC4 cation channel opening, retest – cell-based, Fluo4 calcium, HEK293 TRPC4beta/mu-opioid, duplicates, 10 µM, confirmation (AID 2426;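 active = fluorescence ratio normalized to control raised more than 50% in primary screen plus both repeat runs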); conditions: Fluo4 calcium fluorescence, at 10 µM; stronger effect = higher value
[2] = test system: transient receptor potential cation channel C4 beta (TRPC4), mouse; test: TRPC4 cation channel opening, second retest – cell-based, second round, Fluo4, HEK293 TRPC4beta/mu-opioid, 1 µM, confirmation (AID 2461;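 active = primary screen active and over 50% activation in each of two duplicate runs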); conditions: Fluo4 calcium fluorescence, at 1 µM; stronger effect = higher value
[3] = test system: TRPC4 (transient receptor potential cation channel C4 beta), mouse; test: potentiation of DAMGO EC20 TRPC4 response – cell-based, second round, Fluo-4, HEK293 TRPC4beta/mu-opioid, 1 µM, confirmation (AID 2554;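 active = primary screen hit whose fluorescence ratio, in both repeats, exceeds the weak agonist control mean by 3 SD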); conditions: DAMGO EC20, Fluo-4 calcium flux, at 1 µM; stronger effect = higher value
[4] = test system: TRPC4 beta (transient receptor potential cation channel C4), mouse; test: potentiation of DAMGO EC20 TRPC4 response – cell-based, Fluo-4, HEK293 TRPC4beta/mu-opioid, confirmation (AID 2555;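 active = primary screen hit whose calcium fluorescence ratio, in both repeats, exceeds the weak agonist control mean by 3 SD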); conditions: DAMGO EC20, Fluo-4 calcium flux, at 10 µM; stronger effect = higher value
[5] = molecular target: Short transient receptor potential channel 4 (Mus musculus) (UniProt Q9QUQ5); test: blockers of DAMGO-evoked TRPC4 calcium flux – cell-based, Fluo4, HEK293 TRPC4beta/mu-opioid, confirmation (AID 2636;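 active = calcium signal cut by more than 3 SD below the full-agonist control yet still positive, in both repeats and the earlier primary screen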); conditions: at 10 µM; stronger effect = higher value
[6] = molecular target: Short transient receptor potential channel 4 (Mus musculus) (UniProt Q9QUQ5); test: blockers of DAMGO-evoked TRPC4 calcium flux – cell-based, second round, Fluo4, HEK293 TRPC4beta/mu-opioid, 1 µM, confirmation (AID 2637;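 active = calcium signal ratio cut to more than 3 SD under the fully stimulated control mean yet still positive, in both repeats and the primary screen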); conditions: at 1 µM; stronger effect = higher value
[7] = molecular target: Short transient receptor potential channel 4 (Mus musculus) (UniProt Q9QUQ5); test: calcium entry via TRPC4 opening agents – cell-based, HEK293 TRPC4/mu-opioid, Fluo-4 calcium, dose response (AID 434937;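 active = primary screen activator hit with a dose response curve and TRPC4 channel activation at any tested dose; inactive = no activation, no dose response, or not a primary hit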)
[8] = molecular target: Short transient receptor potential channel 4 (Mus musculus) (UniProt Q9QUQ5); test: potentiation of DAMGO-evoked TRPC4 calcium signal – cell-based, HEK293 TRPC4/mu-opioid, Fluo-4 calcium, EC20 DAMGO, dose response (AID 434941;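 active = earlier screen potentiator hit that boosts the TRPC4 ion channel at some dose, with a dose response; inactive = no potentiation, no dose response, or not a prior hit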;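 also: calcium entry triggered by an EC20 dose of DAMGO at the co-expressed mu-opioid receptor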)
[9] = molecular target: Short transient receptor potential channel 4 (Mus musculus) (UniProt Q9QUQ5); test: block of DAMGO-driven TRPC4 calcium entry – cell-based, HEK293 TRPC4/mu-opioid, Fluo-4 calcium, dose response (AID 434942;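 active = primary screen inhibitor hit that blocks the TRPC4 channel at some tested dose, yielding a dose curve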)
[10] = molecular target: Short transient receptor potential channel 6 (Mus musculus) (UniProt Q61143); test: TRPC6 blockade by TRPC4 inhibitor hits – cell-based, HEK293, membrane potential dye, duplicate, selectivity assay for TRPC4 inhibitor project, confirmation (AID 434948;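 active = active in primary screen and both duplicates, each dropping signal beyond three positive-control SD with fluorescence still positive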); conditions: HEK293 TRPC6, membrane potential dye fluorescence, at 10 µM, stimulated with maximal-effect acetylcholine; stronger effect = higher value
[11] = molecular target: Short transient receptor potential channel 6 (Mus musculus) (UniProt Q61143); test: TRPC6 opening by TRPC4 activator hits – cell-based, HEK293, membrane potential dye, duplicate, selectivity assay for TRPC4 activator project, confirmation (AID 434950); conditions: HEK293 TRPC6, membrane potential fluorescence, at 10 µM; activation: stronger effect = higher value; outcome: activation
[12] = molecular target: Short transient receptor potential channel 6 (Mus musculus) (UniProt Q61143); test: positive modulators of mouse TRPC6 channel – HEK293 cells, membrane potential dye, duplicate, selectivity assay for TRPC4 potentiator project, confirmation (AID 434952;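 active = compound raising the membrane signal above positive-control mean plus 3 SD in both repeats, and a primary screen hit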); conditions: HEK293 TRPC6, membrane potential dye fluorescence, at 10 µM, maximal acetylcholine added after compound; stronger effect = higher value
[13] = molecular target: Short transient receptor potential channel 4 (Mus musculus) (UniProt Q9QUQ5); test: calcium flux activators in TRPC4/5HT1a cells, counter-screen for TRPC4 activator project, cell-based, second counter screen, HEK293 TRPC4/5HT1a, Fluo-4 (AID 434977;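 active = calcium signal rise above buffer-control mean plus 5 SD in both duplicates, and also a hit in the primary screen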); conditions: Fluo-4 calcium flux, at 10 µM; stronger effect = higher value
[14] = serotonin-gated TRPC4 signal block – cell-based, second counter screen, HEK293 TRPC4/5HT1a, Fluo-4, counter-screen for TRPC4 inhibitor project, confirmation (AID 434978;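 active = primary screen active whose calcium signal fell more than 3 SD beyond the full-serotonin control mean in both duplicate plates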;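 as to outcome: serotonin given first at submaximal then at maximal dose after compound preincubation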); conditions: Fluo-4 calcium flux, at 10 µM, serotonin added to trigger calcium flux; stronger effect = higher value
[15] = test system: TRPC4 (mouse), co-expressed with 5HT1a in HEK293; test: enhancement of serotonin-evoked TRPC4 response – cell-based, second counter screen, HEK293 TRPC4/5HT1a, Fluo-4, counter-screen for TRPC4 potentiator project, confirmation (AID 434979;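 active = signal rise over 3 SD above mean of control wells given weak agonist, in both repeats and first screen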); conditions: Fluo-4 calcium flux, at 10 µM, serotonin added at its EC20 dose; stronger effect = higher value
[16] = nonspecific calcium rise without TRPC4 – cell-based, HEK293 mu-opioid receptor line, counter-screen for TRPC4 activator project, confirmation (AID 449723;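 active = hit in primary screen, with calcium signal over 5 SD above buffer well mean in both duplicates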;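 also: counter screen cells carry the mu-opioid receptor alone and lack TRPC4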); conditions: HEK293 mu-opioid cells, Fluo-4 calcium fluorescence, at 10 µM; stronger effect = higher value
[17] = nonspecific potentiation of DAMGO calcium response – cell-based, HEK293 mu-opioid receptor line, counter-screen for TRPC4 allosteric potentiator project, confirmation (AID 449724;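 active = calcium signal rise more than 3 SD above the low-dose agonist control mean, in both duplicate plates and the primary screen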); conditions: HEK293 mu-opioid receptor cells, Fluo-4 calcium flux, at 10 µM, compound added before EC20 DAMGO stimulus; stronger effect = higher value

Sequence of Short transient receptor potential channel 4 (Mus musculus) (Q9QUQ5 whole entry, looked up): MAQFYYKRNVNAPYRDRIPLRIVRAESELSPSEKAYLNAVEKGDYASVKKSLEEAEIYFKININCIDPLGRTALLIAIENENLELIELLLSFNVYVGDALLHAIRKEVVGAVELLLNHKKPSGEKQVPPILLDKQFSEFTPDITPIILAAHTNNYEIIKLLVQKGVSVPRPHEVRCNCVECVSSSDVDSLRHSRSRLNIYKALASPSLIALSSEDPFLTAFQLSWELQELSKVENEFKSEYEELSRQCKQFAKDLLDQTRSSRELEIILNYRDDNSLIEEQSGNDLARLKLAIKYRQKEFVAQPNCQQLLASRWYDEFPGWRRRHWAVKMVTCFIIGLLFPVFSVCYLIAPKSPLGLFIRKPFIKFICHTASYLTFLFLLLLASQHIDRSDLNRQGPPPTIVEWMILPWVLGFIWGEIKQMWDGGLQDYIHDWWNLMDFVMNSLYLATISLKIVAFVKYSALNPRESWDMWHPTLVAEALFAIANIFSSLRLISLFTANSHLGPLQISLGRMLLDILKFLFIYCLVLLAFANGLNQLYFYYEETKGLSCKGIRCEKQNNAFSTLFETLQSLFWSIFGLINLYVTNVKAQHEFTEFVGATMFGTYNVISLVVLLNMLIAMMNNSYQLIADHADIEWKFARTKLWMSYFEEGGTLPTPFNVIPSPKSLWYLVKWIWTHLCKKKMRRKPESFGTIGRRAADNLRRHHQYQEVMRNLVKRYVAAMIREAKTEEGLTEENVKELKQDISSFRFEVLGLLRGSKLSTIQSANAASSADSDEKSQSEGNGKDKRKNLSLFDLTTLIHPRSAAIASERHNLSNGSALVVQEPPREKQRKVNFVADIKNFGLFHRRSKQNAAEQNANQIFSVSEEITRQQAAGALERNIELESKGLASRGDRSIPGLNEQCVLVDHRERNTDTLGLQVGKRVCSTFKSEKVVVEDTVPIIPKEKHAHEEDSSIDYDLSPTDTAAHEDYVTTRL
Sequence of Short transient receptor potential channel 6 (Mus musculus) (Q61143 whole entry, looked up): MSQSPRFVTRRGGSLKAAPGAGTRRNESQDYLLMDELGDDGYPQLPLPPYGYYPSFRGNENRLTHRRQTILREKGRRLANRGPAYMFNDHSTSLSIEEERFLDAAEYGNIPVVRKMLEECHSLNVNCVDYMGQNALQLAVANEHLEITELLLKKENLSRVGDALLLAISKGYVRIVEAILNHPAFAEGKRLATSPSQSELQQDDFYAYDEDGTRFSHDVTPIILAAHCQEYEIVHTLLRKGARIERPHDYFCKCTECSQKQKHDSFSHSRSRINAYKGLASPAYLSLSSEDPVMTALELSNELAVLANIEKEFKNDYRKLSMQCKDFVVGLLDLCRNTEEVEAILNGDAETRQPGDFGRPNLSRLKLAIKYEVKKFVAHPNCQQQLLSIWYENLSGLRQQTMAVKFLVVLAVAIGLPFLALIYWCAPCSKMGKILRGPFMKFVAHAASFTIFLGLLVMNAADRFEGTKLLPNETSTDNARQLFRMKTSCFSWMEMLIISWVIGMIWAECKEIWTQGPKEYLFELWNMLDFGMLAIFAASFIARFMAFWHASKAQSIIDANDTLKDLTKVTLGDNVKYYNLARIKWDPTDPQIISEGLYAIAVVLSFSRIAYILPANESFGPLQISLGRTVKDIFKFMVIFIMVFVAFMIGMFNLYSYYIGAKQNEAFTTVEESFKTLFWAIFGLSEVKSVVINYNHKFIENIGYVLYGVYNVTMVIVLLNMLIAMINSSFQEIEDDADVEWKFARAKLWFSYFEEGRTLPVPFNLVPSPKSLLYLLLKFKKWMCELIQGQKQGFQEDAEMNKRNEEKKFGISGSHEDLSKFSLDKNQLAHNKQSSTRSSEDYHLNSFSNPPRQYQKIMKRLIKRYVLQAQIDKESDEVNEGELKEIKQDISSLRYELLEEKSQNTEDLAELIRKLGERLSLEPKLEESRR

COc1ccc(CNCC(O)(c2ccccc2)c2ccccc2)cc1OC
inactive: outcome [1] | outcome [2] | outcome [3] | outcome [4] | outcome [5] | outcome [6] | outcome [7] | outcome [8] | outcome [9] | outcome [10] | outcome [11] | outcome [12] | outcome [13] | outcome [14] | outcome [15] | outcome [16] | outcome [17]

CSCC[C@H](NC(=O)N1CCn2c1nc1ccccc12)C(=O)NCc1ccc(C)cc1
inactive: outcome [1] | outcome [2] | outcome [3] | outcome [5] | outcome [6] | outcome [7] | outcome [8] | outcome [9] | outcome [10] | outcome [11] | outcome [12] | outcome [13] | outcome [14] | outcome [16] | outcome [17]
active: potentiation [4] 30% | potentiation [15] 6.18%

COc1ccc(CCn2c(=S)[nH]c3cc(C(=O)N4CCOCC4)ccc3c2=O)cc1OC
inactive: outcome [1] | outcome [2] | outcome [3] | outcome [4] | outcome [5] | outcome [6] | outcome [7] | outcome [8] | outcome [9] | outcome [10] | outcome [11] | outcome [12] | outcome [13] | outcome [14] | outcome [15] | outcome [16] | outcome [17]

Cn1c(C(=O)N[C@@H](C(=O)O)c2ccccc2)cc2cc(Cl)ccc21
inactive: outcome [1] | outcome [2] | outcome [3] | outcome [4] | outcome [5] | outcome [6] | outcome [7] | outcome [8] | outcome [9] | outcome [10] | outcome [11] | outcome [12] | outcome [13] | outcome [14] | outcome [15] | outcome [16] | outcome [17]

c1ccc2c(c1)[nH]c1c(N3CCCC3)ncnc12
inactive: outcome [1] | outcome [2] | outcome [3] | outcome [4] | outcome [5] | outcome [6] | outcome [7] | outcome [8] | outcome [9] | outcome [10] | outcome [11] | outcome [12] | outcome [13] | outcome [14] | outcome [15] | outcome [16] | outcome [17]

Cc1ccc(/C=N/NC(=S)NC2CCCCC2)o1
inactive: outcome [1] | outcome [2] | outcome [3] | outcome [5] | outcome [6] | outcome [7] | outcome [8] | outcome [9] | outcome [10] | outcome [11] | outcome [12] | outcome [13] | outcome [14] | outcome [16] | outcome [17]
active: potentiation [4] 66% | potentiation [15] 85.1%

Cc1ccc2oc(C(=O)N3CCC(O)(c4ccccc4)CC3)c(C)c2c1
inactive: outcome [1] | outcome [2] | outcome [3] | outcome [5] | outcome [6] | outcome [7] | outcome [8] | outcome [9] | outcome [10] | outcome [11] | outcome [12] | outcome [13] | outcome [14] | outcome [16] | outcome [17]
active: potentiation [4] 11% | potentiation [15] 27.2%

C=CCNC(=S)N1CCN(CCN=Cc2c(C)[nH]n(-c3ccc([N+](=O)[O-])cc3)c2=O)CC1
inactive: outcome [1] | outcome [2] | outcome [3] | outcome [4] | outcome [5] | outcome [6] | outcome [7] | outcome [8] | outcome [9] | outcome [10] | outcome [11] | outcome [12] | outcome [13] | outcome [14] | outcome [15] | outcome [16] | outcome [17]

Cc1sc(NC(=O)C2CCCCC2C(=O)O)c(C(N)=O)c1-c1ccc(C(C)(C)C)cc1 (stereo unspecified)
inactive: outcome [1] | outcome [2] | outcome [3] | outcome [4] | outcome [6] | outcome [7] | outcome [8] | outcome [9] | outcome [10] | outcome [11] | outcome [12] | outcome [13] | outcome [15] | outcome [16] | outcome [17]
active: inhibition [5] 95% | inhibition [14] 18.7%

CCOC(=O)c1ccc(N=C2C(=S)N(c3ccc(C(=O)OCC)cc3)C(=N)N2/N=C/c2ccccc2)cc1
inactive: outcome [1] | outcome [2] | outcome [3] | outcome [4] | outcome [5] | outcome [6] | outcome [7] | outcome [8] | outcome [9] | outcome [10] | outcome [11] | outcome [12] | outcome [13] | outcome [14] | outcome [15] | outcome [16] | outcome [17]

CCc1ccc(OCC(=O)NC2CCCCC2)c(Br)c1
inactive: outcome [1] | outcome [2] | outcome [3] | outcome [5] | outcome [6] | outcome [7] | outcome [8] | outcome [9] | outcome [10] | outcome [11] | outcome [12] | outcome [13] | outcome [14] | outcome [16] | outcome [17]
active: potentiation [4] 46% | potentiation [15] 135%

Cc1ccc(C(=O)OCCN2CCN(c3ncc(C(F)(F)F)cc3Cl)CC2)cc1
inactive: outcome [1] | outcome [2] | outcome [3] | outcome [5] | outcome [6] | outcome [7] | outcome [8] | outcome [9] | outcome [10] | outcome [11] | outcome [12] | outcome [13] | outcome [14] | outcome [16] | outcome [17]
active: potentiation [4] 9% | potentiation [15] 14.3%

O=C(COc1ccc(Br)cc1Cl)c1ccc[nH]1
active: inhibition [5] 89% | inhibition [14] 43.7%
inactive: outcome [1] | outcome [2] | outcome [3] | outcome [4] | outcome [6] | outcome [7] | outcome [8] | outcome [9] | outcome [10] | outcome [11] | outcome [12] | outcome [13] | outcome [15] | outcome [16] | outcome [17]

From PubChem BioAssay
